PubChem BioAssay (NCATS)
Inconclusive results are not listed. Values without a mark were called inactive. Active and inactive are the calls of the source. Calls follow the shape of the dose curve; as a rule, active = well fitted inhibition curve with a large enough effect in the repeat runs; inconclusive = weak or mixed curves; inactive = flat fitted curve, though single readings scatter.
% is scaled to controls: 0 for no effect and ±100 for the full control effect; potency is read from the fitted curve at half-maximal effect.

Each compound was assayed against Cytochrome P450 2D6 (Homo sapiens) (UniProt P10635) (assay: Cytochrome P450 family 2 subfamily D member 6 (CYP2D6) small molecule antagonists: luciferase biochemical (cell-free) qHTS assay (AID 1645840; also: nearly all actives have a fitted effect of over 55% in size)). Conditions: P450-Glo CYP2D6 enzyme, luciferin luminescence, 1 h; series mostly up to 57.4 µM; activity change, negative = inhibition: at the top concentration.
Cytochrome P450 2D6 (Homo sapiens), sequence (P10635 whole entry, looked up): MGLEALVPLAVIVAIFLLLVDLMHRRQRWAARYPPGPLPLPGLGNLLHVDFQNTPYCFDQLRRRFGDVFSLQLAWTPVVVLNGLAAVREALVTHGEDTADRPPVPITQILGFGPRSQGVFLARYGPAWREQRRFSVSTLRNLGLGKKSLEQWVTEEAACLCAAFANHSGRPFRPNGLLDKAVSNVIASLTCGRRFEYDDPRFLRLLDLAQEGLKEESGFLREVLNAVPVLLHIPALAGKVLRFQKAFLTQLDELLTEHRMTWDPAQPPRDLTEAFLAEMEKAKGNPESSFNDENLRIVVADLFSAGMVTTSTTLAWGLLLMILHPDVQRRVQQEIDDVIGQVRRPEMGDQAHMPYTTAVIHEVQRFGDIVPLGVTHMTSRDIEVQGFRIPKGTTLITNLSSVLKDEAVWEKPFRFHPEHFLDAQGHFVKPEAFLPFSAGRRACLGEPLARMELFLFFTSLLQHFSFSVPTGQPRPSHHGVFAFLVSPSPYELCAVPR
Protocol: National Center for Advancing Translational Sciences [NCATS] Assay Overview: Cytochrome P450 (CYP) enzymes are membrane-bound hemeproteins that play a key role in metabolism of drugs and xenobiotics. Assaying the effect of chemicals on CYP isozymes is useful to minimize the adverse drug reactions and toxicities in drug development process. Chemical compounds were tested for their effect on CYP enzyme activities by using P450-Glo (TM) screening systems (Promega Corporation, Madison, WI). These systems provide a luminescent method containing proluciferin substrates and are converted to luciferin products by CYP isozymes. The luciferin products formed are detected with a luciferin detection reagent, and the amount of light produced is proportional to CYP activity. P450-Glo (TM) CYP2D6 screening system (Catalog. No. V9890) was used to detect the compounds that interfere in CYP2D6 activity.
Assay Protocol Summary: Two ul of enzyme-substrate mix was dispensed into medium binding white/solid 1536-well plates (Greiner Bio-One North America Inc., Monroe, NC) using a Flying Reagent Dispenser (FRD, Aurora Discovery, San Diego, CA). […] The assay plates were incubated at room temperature for 10 min. Then 2 ul of NADPH regeneration solution was added to each well of the assay plates using an FRD and incubated at room temperature for 1 h. The reaction was stopped by adding 4 ul of detection reagent using an FRD and after 20 min incubation at room temperature, the luminescence signal was measured using a ViewLux plate reader (Perkin Elmer, Shelton, CT). Data were expressed as relative luminescence units.
With `CN(C)C(=O)Oc1cc(OC(=O)N(C)C)cc(C(O)CNC(C)(C)C)c1` (stereo not given) the Potency was 8.71 µM (active).
For `COc1cc(C[C@@H](C)N)c(OC)cc1Br`, the Potency was 25.9 µM (active).
For `OC(O)C(Cl)(Cl)Cl`, the “activity change, negative = inhibition” value was 2.77%.
For `COC(=O)C1=CCCN(C)C1`, the “activity change, negative = inhibition” value was -3.05%.
In the case of `ClCc1cccc(Cl)c1`, the Potency is reported as 20.4 µM (active).
In the case of `C[C@@H]1O[C@@H](O[C@@H]2C=C3CC[C@@H]4[C@H](CC[C@]5(C)[C@@H](c6ccc(=O)oc6)CC[C@]45O)[C@@]3(C)CC2)[C@H](O)[C@H](O)[C@H]1O`, the “activity change, negative = inhibition” value is reported as 3.19%.
For `Oc1ccc2[nH]cc(CCCCN3CC=C(c4ccccc4)CC3)c2c1`, the Potency was 0.195 µM (active).
`CCOC(=O)c1ncn2c1CN(C)C(=O)c1c(I)cccc1-2` was tested, and the “activity change, negative = inhibition” value was 0.594%.
`CC(C)=CCN1CC[C@@]2(C)c3cc(O)ccc3C[C@@H]1[C@@H]2C` was tested, and the Potency was 0.176 µM (active).
For `C=CCOC(Cn1ccnc1)c1ccc(Cl)cc1Cl` (stereo not given), the Potency was 2.88 µM (active).
With `COc1cc(C[C@@H](C)N)c(OC)cc1C` the Potency was 38.1 µM (active).
For `CCO[C@H]1O[C@@H]2OC3(C)CC[C@H]4[C@H](C)CC[C@@H]([C@H]1C)[C@@]24OO3`, the “activity change, negative = inhibition” value was -4.73%.
`O=C(CCCCl)c1ccc(F)cc1` was tested, and the “activity change, negative = inhibition” value was -0.875%.
In the case of `COc1ccc2c(C(=O)c3ccc(Cl)cc3)c(C)n(CC(=O)O)c2c1`, the “activity change, negative = inhibition” value is reported as -2.2%.
With `O=C(N[C@@H]1N=C(c2ccccc2F)c2cccc3c2N(CC3)C1=O)c1cc2ccccc2[nH]1` the “activity change, negative = inhibition” value was 8.48%.
In the case of `CC[n+]1c(-c2ccccc2)c2cc(N)ccc2c2ccc(N)cc21`, the Potency is reported as 3.47 µM (active).
With `CC(CC(C#N)(c1ccccc1)c1ccccc1)N(C)C` (stereo not given) the Potency was 5.61 µM (active).
In the case of `c1ccc2c(c1)Sc1ccccc1N2CC1CN2CCC1CC2` (stereo not given), the Potency is reported as 0.123 µM (active).
For `CN1C[C@@H](NS(=O)(=O)N(C)C)C[C@@H]2c3cccc4c3c(cn4C)C[C@H]21`, the Potency was 2.19 µM (active).
`CC(Cc1ccc2c(c1)OCO2)NO` (stereo not given) was tested, and the Potency was 61.1 µM (active).
For `CC(C(O)c1ccccc1)N(C)C/C=C/c1ccccc1` (stereo not given), the Potency was 0.0389 µM (active).
In the case of `CC(C)=C[C@@H]1[C@@H](C(=O)OCc2coc(Cc3ccccc3)c2)C1(C)C`, the “activity change, negative = inhibition” value is reported as 5.6%.
For `C[N+]1(C)[C@@H]2CC[C@H]1CC(OC(=O)C(CO)c1ccccc1)C2` (stereo not given in full), the “activity change, negative = inhibition” value was -21.7%.
In the case of `CC[C@]1(O)CC[C@H]2[C@@H]3CCC4=CCCC[C@@H]4[C@H]3CC[C@@]21C`, the Potency is reported as 17.4 µM (active).
With `C[C@]12Cc3nonc3C[C@@H]1CC[C@@H]1[C@@H]2CC[C@@]2(C)[C@H]1CC[C@]2(C)O` the “activity change, negative = inhibition” value was -27.5%.
In the case of `COP(=O)(OC)OC=C(Cl)Cl`, the “activity change, negative = inhibition” value is reported as -21.5%.
With `c1ccc2nc(N3CCNCC3)ccc2c1` the “activity change, negative = inhibition” value was -17.3%.
`CCCCCCCCCCCCOS(=O)(=O)O` was tested, and the “activity change, negative = inhibition” value was 3.56%.
With `CCC(=O)O[C@H]1CC[C@H]2[C@@H]3CCC4=CC(=O)CC[C@]4(C)[C@H]3CC[C@]12C` the Potency was 16.9 µM (active).
In the case of `O=C(CCCN1CCC(n2c(=O)[nH]c3ccccc32)CC1)c1ccc(F)cc1`, the Potency is reported as 6.92 µM (active).
For `Clc1ccc(C(OCCN2CCCCC2)c2ccccc2)cc1` (stereo not given), the Potency was 0.049 µM (active).
`CCC(=O)OC1(c2ccccc2)CCN(C)CC1` was tested, and the Potency was 37.5 µM (active).
In the case of `CCS(=O)(=O)C(C)(C)S(=O)(=O)CC`, the “activity change, negative = inhibition” value is reported as 10.1%.
With `C[C@]12CC[C@H]3[C@@H](CC=C4C[C@@H](O)CC[C@@]43C)[C@@H]1CC[C@@H]2O` the “activity change, negative = inhibition” value was 1.06%.
With `CNC(=O)NC(O)C(Cl)(Cl)Cl` (stereo not given) the “activity change, negative = inhibition” value was 0.93%.
With `CCC1(c2cccc(O)c2)CCCCN(C)C1` (stereo not given) the Potency was 13.8 µM (active).
For `CCOC(C(=O)OCCN(C)C)(c1ccccc1)c1ccccc1`, the Potency was 1.38 µM (active).
`C[N+]1(CCC(C(N)=O)(c2ccccc2)c2ccccc2)CCCCC1` was tested, and the Potency was 15.5 µM (active).
`CN(C)CCc1c[nH]c2cccc(O)c12` was tested, and the Potency was 12.5 µM (active).
In the case of `CC(Cc1ccccc1)NCCCCl` (stereo not given), the Potency is reported as 1.23 µM (active).
